Data as given in PubChem BioAssay AID493035 (The Scripps Research Institute Molecular Screening Center, 2011).
Screen size: about 2,000 compounds; about 45 (2%) were called active.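 The calls were made as follows: active = inhibition above the mean of all tested compounds plus 3 SD (cut at about 49% in these data); inactive = the rest.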 For the sample, actives were picked, then their nearest neighbours and some compounds at random.

The molecules below were run against Perilipin-5 (Homo sapiens) + 1-acylglycerol-3-phosphate O-acyltransferase ABHD5 (Homo sapiens) (UniProt Q00G26+Q8WTS1) (assay: ABHD5-PLIN5 interaction inhibitors, pilot screen, cell lysate, split luciferase complementation, luminescence, NIH validation set (AID 493035;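 as to inhibition: 0% = DMSO only wells while the 100% control is not stated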)). Conditions: split G. princeps luciferase complementation, lysates, 4 h; at 7.9 µM, active compounds read high.
Sequence of Perilipin-5 (Homo sapiens) + 1-acylglycerol-3-phosphate O-acyltransferase ABHD5 (Homo sapiens) (Q00G26 whole entry, looked up): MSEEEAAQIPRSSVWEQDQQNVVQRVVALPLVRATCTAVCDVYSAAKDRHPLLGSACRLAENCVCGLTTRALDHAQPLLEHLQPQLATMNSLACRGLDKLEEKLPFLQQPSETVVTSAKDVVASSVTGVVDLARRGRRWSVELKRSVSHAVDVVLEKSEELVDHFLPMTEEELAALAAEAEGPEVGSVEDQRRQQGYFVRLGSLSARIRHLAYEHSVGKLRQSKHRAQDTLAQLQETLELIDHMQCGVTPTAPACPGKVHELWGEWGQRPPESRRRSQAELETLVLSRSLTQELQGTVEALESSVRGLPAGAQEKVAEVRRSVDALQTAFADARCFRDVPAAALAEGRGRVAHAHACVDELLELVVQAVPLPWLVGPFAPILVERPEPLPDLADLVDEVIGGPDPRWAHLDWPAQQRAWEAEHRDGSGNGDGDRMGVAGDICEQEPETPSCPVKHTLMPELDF
Sequence of Perilipin-5 (Homo sapiens) + 1-acylglycerol-3-phosphate O-acyltransferase ABHD5 (Homo sapiens) (Q8WTS1 whole entry, looked up): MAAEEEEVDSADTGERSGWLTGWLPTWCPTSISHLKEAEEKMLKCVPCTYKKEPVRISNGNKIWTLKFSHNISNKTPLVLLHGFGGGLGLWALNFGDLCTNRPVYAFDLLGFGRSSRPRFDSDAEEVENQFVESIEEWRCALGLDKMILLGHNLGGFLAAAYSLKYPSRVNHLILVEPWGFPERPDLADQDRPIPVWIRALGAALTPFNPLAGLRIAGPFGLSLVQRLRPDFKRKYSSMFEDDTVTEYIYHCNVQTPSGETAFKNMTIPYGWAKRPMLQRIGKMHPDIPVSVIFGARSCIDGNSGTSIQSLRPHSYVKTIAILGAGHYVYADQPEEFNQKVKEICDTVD

inhibition, inactive:
COc1ccc2cc[nH]c2c1 5.24%, COc1ccc(C(=O)/C=C/c2ccc(OC(=O)c3cc(OC)c(OC)c(OC)c3)cc2)cc1 40.8%, C/C(=N\NC(=O)c1ccccc1[N+](=O)[O-])c1ccc(Br)s1 -7.54%, COc1cc(C2Nc3ccccc3NC3=C2C(=O)CC(c2ccc(OC)c(OC)c2)C3)ccc1O (stereo not drawn) 1.84%, COc1cc2c3c(c1)C(C)CC(C)(C)N3C(=O)C2=O (stereo not drawn) 3.84%, CCOc1ccc(CC2c3cc(OCC)c(OCC)cc3CCN2C(=O)CN2CCN(C)CC2)cc1OCC (stereo not drawn) -0.88%, CC(C)(C)C(=O)N1CCCC1C(=O)O (stereo not drawn) -7.48%, COc1cccc2cc(-c3ccccc3)c(=O)oc12 -4.71%, COc1cc(C(=O)Nc2cccc(-c3nnc(-c4ccco4)o3)c2)ccc1OC(C)=O -3.44%, C/C(=N\NC(=O)C1(C)CC1(Br)Br)c1ccc([N+](=O)[O-])cc1 (stereo not drawn) -8.2%, CNc1nc(N(C)C)nc(N(C)C)n1 -0.61%, O=C(NCc1ccc(N2CCCC2=O)cc1)c1ccc(F)cc1 7.2%, O=C1CCCN1CCCn1cnc2c([nH]c3ccc(F)cc32)c1=O 1.78%, OC[C@@H](O)[C@@H](O[C@H]1O[C@H](CO)[C@@H](O)[C@H](O)[C@H]1O)[C@H](O)[C@@H](O)CO -8.59%, CCn1cc(CN2N=C(C)CC2c2ccccc2)c(C)n1 (stereo not drawn) 2.34%, CCOC(=O)C(=O)N1CCN(c2ccccc2OC)CC1 -5.55%, CSCCC(NC(C)=O)C(=O)Oc1ccc2c3c(c(=O)oc2c1)CCCC3 (stereo not drawn) 1.97%, COc1ccccc1C(=O)Nc1cc2cc(Br)ccc2oc1=O -7.35%, Cc1ccc(C(=O)O)cc1NC(=O)c1cccs1 -5.26%, Cn1cc(/C=C/C(=O)c2ccccc2)c2ccccc21 13.7%, Cn1c(=O)oc2cc(S(=O)(=O)N3CCc4ccccc4C3)ccc21 -0.05%, COc1ccc(CCn2c(C)nc3c(c(=O)c4ccccc4n3C)c2=O)cc1 11%, C=CCOc1ccc(C(=O)CC)cc1OC -3.26%, COc1ccc(/C=C2\CCn3c2nc2cc(C(=O)O)ccc2c3=O)cc1OC -3.54%, Cc1ccccc1OCCSc1nc2ncnc(N)c2[nH]1 -10.3%, C/C(=N/N1CCN(Cc2cccc3ccccc23)CC1)c1cccnc1 -8.01%, COc1ccc2nc(C)cc(Nc3ccccc3O)c2c1 -5.57%, COc1ccccc1CCn1cnc2c3cc(C)ccc3n(C)c2c1=O 12.2%, NC(N)=N/N=C/c1ccc(OS(=O)(=O)c2ccccc2)cc1 -1.57%, Nc1ccc(-c2nc3ncccc3o2)c(Cl)c1 -10.8%, COc1ccc(/C=C/C(=O)Nc2ccccc2C(=O)O)cc1OC -12.4%, CC1(C)C2CCC1(C(=O)O)c1nc3ccccc3nc12 (stereo not drawn) -0.64%, CNS(=O)(=O)c1ccc(C)cc1 -16.6%, COc1ccc(NC(=O)CC2C(=O)N(C)C(=S)N2Cc2ccncc2)cc1 (stereo not drawn) -3.37%, COc1ccc([C@H]2[C@H](C(=O)OC(C)(C)C)N3N=Cc4ccccc4C3C23C(=O)c2ccccc2C3=O)cc1OC (stereo partly drawn) 0.07%, CC(=O)Nc1ccc2[nH]c(C)c(CC=C(Cl)Cl)c(=O)c2c1 -10.7%, CC/C(=C1/C(=O)CC(C)(C)C(C(=O)OC)C1=O)N1CCCC1 (stereo not drawn) 6.45%, COc1ccc2oc(=O)c(C(=O)N3CCN(c4ccccc4)CC3)cc2c1 9.11%, O=C(CCCCCCCC(=O)c1ccccc1)c1ccccc1 -4.5%, CCc1cc(=O)oc2cc3occ(-c4ccc(OC)c(F)c4)c3cc12 14.2%, O=C(O)CCSCCC(=O)O 2.26%, COc1ccc2oc(=O)c(C(=O)Nc3ccccc3-c3ccccc3)cc2c1 -5.51%, O=C(Nc1cccc(C(=O)O)c1)/C(=C\c1ccccc1)NC(=O)c1ccccc1 -2.05%, Cc1cc(C)c(NC(=O)NC(=O)C(Cl)(Cl)Cl)c(C)c1 -18.5%, CC(C)=CCC(C)(C)/C=N/NC(N)=O -11.2%, O=C1N[C@@H](Cc2cnc[nH]2)C(=O)N2CCC[C@@H]12 -13.3%, O=C(O)CCn1c(=S)n(CCC(=O)O)c2ccccc21 8.91%, CC(=Nc1ccccc1)C1=C(O)CCCC1=O 0.34%, CC(C)Cc1cc(C(=O)N2CCC(N3CCC(C(=O)N4CCCC4)CC3)CC2)n[nH]1 -3.07%, COc1ccc(NC(=O)C2CSC3c4ccccc4C(=O)N23)cc1 (stereo not drawn) 4.85%, CCCC(CCC)C(=O)OC1C[C@H]2CC[C@@H](C1)[N+]2(C)C (stereo partly drawn) -9.28%, COc1ccc(C2=NOC(COc3ccc4c(C)cc(=O)oc4c3)C2)c(OC)c1 (stereo not drawn) 27.1%, CC12COC3(C(=O)Nc4ccc(F)cc4)CC1CCC32C (stereo not drawn) -5.49%

inhibition, active:
O=C(CN1CC[n+]2c(-c3cccs3)csc21)c1ccc(Br)cc1 51.8%, COC(=O)C1=C(C)NC(C)=C(C(=O)OC)C1c1ccccc1[N+](=O)[O-], COC(=O)C1=C(C)N(Cc2ccco2)C(=O)/C1=C\c1ccc([N+](=O)[O-])cc1 84.5%, COc1ccc(CN(CCC(c2ccccc2)c2ccc(OC(C)C)cc2)C(=O)CCl)cc1OC (stereo not drawn) 67%, O=C(Nc1ccc(Oc2c(F)c(F)c(F)c(F)c2F)cc1)OC1CCN2Cc3ccccc3N=C12 (stereo not drawn) 69.3%, Cc1ccc(C2=NOC(=O)/C2=C\C=C\c2ccccc2)cc1 94.4%, O=C(/C=C/Sc1ccccc1)c1ccccc1 85.6%, COc1ccc(/C=C\C(=O)c2c(O)ccc3c(C)cc(=O)oc23)cc1OC 59.1%, COC(=O)[C@@H](N)CS 78.9%, O=C(/C=C/c1ccc2c(c1)OCO2)c1ccccn1 55.7%
